A selection: hits, their analogues and other compounds. The true share with any hit is near 19%.
HT1080-NT tox = kills 2HG-producing HT-1080-NT fibrosarcoma cells | Potency, µM (doses to about 46.1 µM), for inactives: at the highest dose activity, negative = less viability, actives largely listed as cytotoxic | hit rate 1.6% among 360,000 | HT-1080-NT fibrosarcoma viability, CellTiter-Glo ATP luminescence, 48 h;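 also: NT is the 2HG producing partner of a matched IDH1 knockdown line; potency is read from the fitted curve at half-maximal effect; 0% = DMSO-treated cells and -100% = media-only wells without cells; nearly all actives have a fitted effect of over 55% in size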
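Luminescent CellTiter-Glo readout after 48 hours of compound exposure at 37 degrees C defined viability of HT-1080-NT cells. Activity was normalized to DMSO wells and cell-free media wells; concentration-response curves were fitted and assigned curve classes.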
HT1080 IDH1KD tx = kills HT-1080 cells with IDH1 knockdown. HT-1080 IDH1 knockdown viability, ATP luminescence, 48 h. Potency, µM (highest dose often 46.1 µM), for the others: at the top dose activity, negative = toxicity, most hits filed as cytotoxic. hit rate 2% among 360,000. AID 686971;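 also: potency is read from the fitted curve at half-maximal effect; 0% = DMSO wells and -100% = cell-free medium wells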
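Knockdown cells (IDH1KD HT-1080) received compounds 2 h after plating at 750 cells/well and were kept 48 h at 37 °C in 5% FBS RPMI. A CellTiter-Glo luminescence read gave % activity for curve fitting.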
DT40 TDP1 CPT = growth inhibition of DT40 Tdp1-/-;hTDP1 cells with camptothecin (screen for TDP1 inhibitors); chicken DT40 Tdp1-/-;hTDP1 cells + 20 nM CPT, ATP luminescence, 48 h; Potency, µM (titrated, usually from 46.2 µM), inactives show at the highest dose activity change, negative = growth inhibition, hits mostly inhibitors; hit rate 12% among 420,000; also: potency is read from the fitted curve at half-maximal effect; nearly all actives have a fitted effect of over 55% in size
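Cell growth measured by CellTiter-Glo luminescence after a minimum 48 h, 37 C compound exposure with 20 nM CPT in Tdp1-knockout DT40 cells stably expressing hTDP1, seeded 400/well; qHTS titration format.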
TDP1 cell noCPT = qHTS for Inhibitors of human tyrosyl-DNA phosphodiesterase 1 (TDP1): qHTS in cells in absence of CPT; Potency, µM (doses to about 46.2 µM), for inactives: at the highest dose activity change, negative = growth inhibition, hits mostly inhibitors; DT40 Tdp1-/- hTDP1 cells, no CPT, ATP luminescence, 48 h; hit rate 15% among 420,000; AID 686978, 2013; also: potency is read from the fitted curve at half-maximal effect; nearly all actives have a fitted effect of over 55% in size
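Cells were dispensed at 400 per well, compounds added by pin tool, plates incubated ≥48 hr at 37 °C, then CellTiter-Glo added for 30 min at room temperature before luminescence reading. Line: DT40 Tdp1-/- complemented with hTDP1; camptothecin omitted.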
IL-1B inflam inh = inflammasome signaling inhibition, IL-1 beta readout. THP-1 LPS/ATP IL-1B secretion, AlphaLISA, 16 h; stronger effect = lower value. activity change, % at 57.5 µM. hit rate 4.7% among 360,000. AID 743279; in the data active = activity change below about -50%; inconclusive = mostly about -30% to -49%
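Secreted IL-1B measured by AlphaLISA bead assay after 16 h compound exposure of THP-1 cells; compounds (final up to 57.5 uM) added 1 h before LPS (250 ng/mL) and ATP (1.25 mM) stimulation; lower signal means less secretion.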
Active calls of the source: *; i = inactive; ? = inconclusive; . = no result shown; [ ] = remark or other dose. Unless noted, calls follow the shape of the dose curve; as a rule, active = well fitted curve in the direction sought with a large enough effect; inconclusive = small, poorly fitted or top-dose-only effect, or another doubt; inactive = no such curve, though single readings can be large; an effect the other way counts as inactive or inconclusive. Unless noted, % is scaled to controls: 0 for no effect and ±100 for the full control effect.

SMILES	HT1080-NT tox	HT1080 IDH1KD tx	DT40 TDP1 CPT	TDP1 cell noCPT	IL-1B inflam inh
CCCNC(=O)c1ccc2nc(-c3ccccc3)c(-c3ccccc3)nc2c1	8.5%	5.2%	?	23.1µM*	?
NC1C(N)C(N)C1N (stereo unspecified)	9.2%	3.7%	7.7%	-13.8%	.
NC(Cc1c[nH]c2ccccc12)C(=O)O (stereo unspecified)	.	.	-71.5%	?	.
Cc1cc2nc(-c3ccc(F)cc3)c(Cc3cccc(Cl)c3)n2c(C)c1Br	-2.9%	-4.7%	23.1µM*	?	47.4
Cc1cc2nc(-c3ccc(Br)cc3)cc(C(F)(F)F)n2n1	.	.	6.4%	-21.6%	.
Cc1nc2ccccc2nc(C)c1=NOCC(=O)N(c1ccccc1)C(C)C	0.0%	-1.2%	?	18.4µM*	42.9
Cc1noc(C)c1CS(=O)(=O)c1ccc([N+](=O)[O-])cc1	?	-1.2%	-16.6%	-15.5%	43.9
COc1ccc(NC(=O)Oc2cc(C)ccc2C(C)C)cc1	-3.2%	-7.3%	-17.3%	-29.5%	-16.1
COc1ccc(OC)c(/C=N/NC(=O)c2cc3c(OC)cccc3[nH]2)c1	-2.9%	-7.0%	-21.8%	?	-28.8
CCc1ccc(C(c2ccccc2)c2c[nH]c3ccc(C)cc23)s1 (stereo unspecified)	.	.	?	16.4µM*	.
COc1cccc(CNC(=O)CN2C(=O)N(c3cc(C)ccc3C)S(=O)(=O)c3ccccc32)c1OC	.	.	13µM*	23.1µM*	.
CCc1cccc(C)c1NC(=O)CCCN1C(=O)CN(C)C1=O	1.0%	2.7%	-5.2%	11.5%	-8.2
COc1cc2c(cc1NC(=O)c1cccc(S(=O)(=O)N(C)C)c1)oc1ccccc12	-6.6%	?	10.3µM*	14.6µM*	-2.4
CCN(CC)S(=O)(=O)c1cccc(NC(=O)c2ccc(SC)cc2OC)c1	-7.2%	-18.4%	25.9µM*	7.31µM*	.
CC(=O)N1CCc2cc(C(=O)CN3CCN(c4cccc(Cl)c4)CC3)ccc21	6.7%	1.1%	14.6µM*	20.6µM*	14.7
C=CCNC(=O)c1onc(CSc2cccc(OC)c2)c1C(=O)NCC=C	-0.3%	-4.9%	-6.7%	-27.7%	-20.7
CC(C)OCCCN1C(=O)c2[nH]nc(-c3ccccc3O)c2C1c1ccc(OCc2ccccc2)cc1 (stereo unspecified)	.	.	14.6µM*	11.6µM*	.
COc1ccccc1NC(=O)CN1CCC(n2c(C)nc3cc(F)ccc32)CC1	-9.8%	-3.9%	?	23.1µM*	14.1
O=C(Nc1ccc(N2CCN(C(=O)c3ccccc3)CC2)cc1)c1ccc(Br)o1	2.2%	6.1%	16.4µM*	?	-53.7*
O=C(CCS(=O)(=O)c1ccc(F)cc1)Nc1nc(-c2ccncc2)cs1	-15.9%	-0.3%	13µM*	9.2µM*	?
COc1ccc(OC)c(NC(=O)c2cc3c(n(-c4ccc(Cl)cc4)c2=O)CC(C)(C)CC3=O)c1	.	.	?	-5.8%	.
Clc1nccnc1N/N=C/c1ccc(Br)cc1	-28.8%	-26.6%	?	-25.2%	0.0
CCn1c(=NC(=O)c2cccc(N3C(=O)CCC3=O)c2)sc2c(OC)ccc(OC)c21	-2.6%	-0.3%	-25.5%	18.4µM*	1.0
COc1ccc(NC(=O)CC(Cc2ccc(Cl)cc2)C(=O)O)cc1 (stereo unspecified)	4.5%	5.3%	0.9%	-7.7%	9.8
CC(C)c1csc(CN2CCC(n3nccc3NC(=O)Cc3ccccc3)CC2)n1	2.6%	-3.5%	?	25.9µM*	i
SMILES	HT1080-NT tox	HT1080 IDH1KD tx	DT40 TDP1 CPT	TDP1 cell noCPT	IL-1B inflam inh
O=C(c1cc2ccccc2o1)N1CCN(S(=O)(=O)c2ccccc2)CC1	1.2%	-2.2%	11.6µM*	-20.9%	-1.3
Cc1ccc(CNCc2cn[nH]c2-c2ccc(C)cc2)cc1	.	.	7.94µM*	12.6µM*	.
O=S(=O)(c1cccc(Cl)c1)N1CCN(c2nc(-c3cccs3)nc3ccccc23)CC1	?	1.8%	?	?	.
C1=C(c2sc3ccccc3c2-c2ccc(OCCN3CCOCC3)cc2)CCCC1	2.2%	1.8%	?	?	15.5
CCOC(=O)Cn1c2c(c(=N)c3c1CCC3)CCCC2	-12.4%	-11.2%	7.1%	1.8%	47.3
CCOC(=O)C1CCN(C(=O)c2cc3c(-c4ccc(OC)c(OC)c4)nn(C)c3s2)CC1	-17.6%	-14.7%	16.4µM*	20.6µM*	15.4
COc1cccc(CNC(=O)CSc2ncc(S(=O)(=O)c3ccc(Br)cc3)c(=O)[nH]2)c1	.	.	-3.2%	15.7%	.
O=C(COC(=O)c1cncc(Br)c1)NCC12CC3CC(CC(C3)C1)C2	-3.1%	-1.2%	2.5%	-27.4%	4.6
C=C1C[C@]23CC[C@H]4C(CO)(CO)C[C@@H](O)C[C@@]4(C)[C@@H]2CC[C@H]1C3	.	.	?	-28.7%[9.04 µM]	.
O=C(/C=C/c1ccc(Cl)cc1)NC(=S)Nc1ccc(CN2CCOCC2)cc1	-0.2%	0.9%	?	23.1µM*	-10.0
CN(C(=O)c1ccc(Cl)c([N+](=O)[O-])c1)C1(C)CCS(=O)(=O)C1 (stereo unspecified)	4.3%	2.2%	7.3%	-2.0%	?
O=C(O)c1cccc(NC2=C(Cl)C(=O)c3ccccc3C2=O)c1	?	16.4µM*	11.6µM*	13µM*	-65.4*
COCOCCn1cc(CN2CCS(=O)(=O)N(Cc3ccc(-c4ccc(Cl)c(Cl)c4)cc3)C(C)C2=O)nn1 (stereo unspecified)	23.1µM*	?	4.11µM*	4.11µM*	-15.7
CC(=O)Nc1nonc1NC(C)=O	15.2%	19.3%	2.3%	-11.4%	6.0
O=C(/C=C/c1ccccc1Br)c1ccc2c(c1)OCO2	?	?	20.6µM*	23.1µM*	-18.9
CCc1nc(N2CCN(C(=O)CCCl)CC2)c2c3c(sc2n1)CCCC3	-1.9%	-12.0%	?	?	-20.9
Cc1ccc(CSCc2ccc(C(=O)NCCC(C)C)o2)cc1	-22.2%	-4.6%	-23.7%	?	-66.1*
CCc1ccccc1NC(=O)Cn1nnc(-c2nc(-c3ccncc3)no2)c1N	.	.	-4.9%	2.1%	.
Cc1cc(CNC(=O)c2ccc3nc(Cc4ccccc4F)oc3c2)nn1C	13.4%	13.2%	?	?	-14.2

Compound activity from PubChem.
